# Whole data set: some 2,900 compounds, median “IRF Lucia reporter activity, fold change vs agonist alone” near 0.9, cut for the highest 2% near 2.8. The full list was thinned out, with the highest values kept by preference.
# What was measured:
# [1] = system: RAW-Dual; test: IRF Lucia reporter activity, fold change vs agonist alone; cytotoxicity flag (confluency mask): not cytotoxic; higher = enhanced IRF activity
# Method in brief: (§1)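 After 50 nL of library stock was delivered by pin tool to RAW-Dual macrophages (50,000 cells/well, DMEM, 384-well plates), a PRR agonist was added 1 h later and the plates were kept at 37 °C, 5% CO2. Twenty hours later, IRF was read from supernatant by QuantiLuc luminescence and NF-κB by QuantiBlue absorbance at 620 nm. Reporter activity is stated as fold change over agonist-alone wells. Wells with IncuCyte confluency under 70% of agonist controls in both mask sets were counted as cytotoxic.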
# [2] = system: RAW-Dual; test: IRF Lucia reporter activity, fold change vs agonist alone; higher = enhanced IRF activity; settings: library stock concentration (final ~1000-fold dilution): 10 mM, agonist: MPLA (TLR4) […]
# Method in brief: as §1
# [3] = system: RAW-Dual; test: IRF Lucia reporter activity, fold change vs agonist alone; cytotoxicity flag (confluency mask): cytotoxic (confluency <70% of control); higher = enhanced IRF activity
# Method in brief: as §1
# [4] = agonist: 3'3'-cGAMP (STING) 10 ug/mL
# [5] = cytotoxicity flag (confluency mask): not cytotoxic
# [6] = cytotoxicity flag (confluency mask): cytotoxic (confluency <70% of control)
compound,measurement,setting,value
CCOC(=O)c1ccc(NC2CCCCC2)c(N)c1 (library stock concentration (final ~1000-fold dilution): 10 mM),IRF Lucia reporter activity,[1]; [4],1.04
same,IRF Lucia reporter activity,[1]; agonist: LPS (TLR4) 0.1 ug/mL,4.71
CCOC(=O)c1ccc(NC2CCCCC2)c(N)c1,IRF Lucia reporter activity,[2]; [5],1.83
CCOC(=O)c1ccc(N)cc1.Cl,IRF Lucia reporter activity,[2]; [5],1.01
CCOC(=O)c1ccc(N)cc1.Cl (library stock concentration (final ~1000-fold dilution): 10 mM),IRF Lucia reporter activity,[1]; [4],0.942
same,IRF Lucia reporter activity,[1]; agonist: LPS (TLR4) 0.1 ug/mL,1.15
CCn1cc(C(=O)O)c(=O)c2c(N)c(F)c(NC3CCCCC3)cc21 (library stock concentration (final ~1000-fold dilution): 10 mM),IRF Lucia reporter activity,[1]; [4],0.545
same,IRF Lucia reporter activity,[1]; agonist: LPS (TLR4) 0.1 ug/mL,0.223
NC(=O)C1CCC2CN1C(=O)N2OS(=O)(=O)O (stereo unspecified),IRF Lucia reporter activity,[2]; [5],1.13
NC(=O)C1CCC2CN1C(=O)N2OS(=O)(=O)O (stereo unspecified) (library stock concentration (final ~1000-fold dilution): 10 mM),IRF Lucia reporter activity,[1]; [4],1.1
same,IRF Lucia reporter activity,[1]; agonist: LPS (TLR4) 0.1 ug/mL,1.21
Oc1cc(CNC(=S)/C=C/c2cc(O)c(O)c(Br)c2)cc(O)c1O (library stock concentration (final ~1000-fold dilution): 10 mM),IRF Lucia reporter activity,[1]; [4],0.312
same,IRF Lucia reporter activity,[1]; agonist: LPS (TLR4) 0.1 ug/mL,4.35
O=C1CCC(N2Cc3c(OCc4ccc(CN5CCOCC5)cc4)cccc3C2=O)C(=O)N1 (stereo unspecified) (library stock concentration (final ~1000-fold dilution): 10 mM),IRF Lucia reporter activity,[1]; [4],1.05
same,IRF Lucia reporter activity,[1]; agonist: LPS (TLR4) 0.1 ug/mL,1.02
COc1cc(O)c(C(=O)Nc2nc(C(=O)NCCN(C(C)C)C(C)C)cs2)cc1OC.Cl.O.O.O,IRF Lucia reporter activity,[2]; [5],1.03
COc1cc(O)c(C(=O)Nc2nc(C(=O)NCCN(C(C)C)C(C)C)cs2)cc1OC.Cl.O.O.O (library stock concentration (final ~1000-fold dilution): 10 mM),IRF Lucia reporter activity,[1]; [4],0.967
same,IRF Lucia reporter activity,[1]; agonist: LPS (TLR4) 0.1 ug/mL,0.665
COc1ncc(-c2ccc3nccc(-c4ccnnc4)c3c2)cc1NS(=O)(=O)c1ccc(F)cc1F,IRF Lucia reporter activity,[2]; [5],1.11
COc1cc2nccc(Oc3ccc(NC(=O)Nc4ccc(F)cc4F)c(F)c3)c2cc1OC,IRF Lucia reporter activity,[2]; [6],1.23
CCCS(=O)(=O)Nc1ccc(F)c(C(=O)c2c[nH]c3ncc(-c4ccc(Cl)cc4)cc23)c1F (library stock concentration (final ~1000-fold dilution): 10 mM),IRF Lucia reporter activity,[1]; [4],0.195
same,IRF Lucia reporter activity,[1]; agonist: LPS (TLR4) 0.1 ug/mL,0.356
COc1cc2nccc(Oc3ccc(NC(=O)Nc4ccc(F)cc4F)c(F)c3)c2cc1OC (library stock concentration (final ~1000-fold dilution): 10 mM),IRF Lucia reporter activity,[3]; [4],1.02
same,IRF Lucia reporter activity,[3]; agonist: LPS (TLR4) 0.1 ug/mL,0.826
COc1ncc(-c2ccc3nccc(-c4ccnnc4)c3c2)cc1NS(=O)(=O)c1ccc(F)cc1F (library stock concentration (final ~1000-fold dilution): 10 mM),IRF Lucia reporter activity,[1]; [4],1.09
same,IRF Lucia reporter activity,[1]; agonist: LPS (TLR4) 0.1 ug/mL,3.52
CCCS(=O)(=O)Nc1ccc(F)c(C(=O)c2c[nH]c3ncc(-c4ccc(Cl)cc4)cc23)c1F,IRF Lucia reporter activity,[2]; [5],0.473
Cc1nc(Nc2ncc(C(=O)Nc3c(C)cccc3Cl)s2)cc(N2CCN(CCO)CC2)n1.Cl (library stock concentration (final ~1000-fold dilution): 10 mM),IRF Lucia reporter activity,[1]; [4],0.0778
same,IRF Lucia reporter activity,[1]; agonist: LPS (TLR4) 0.1 ug/mL,1.07
Cc1nc(Nc2ncc(C(=O)Nc3c(C)cccc3Cl)s2)cc(N2CCN(CCO)CC2)n1.Cl,IRF Lucia reporter activity,[2]; [5],0.77
C=C1CCN(C(C)C(O)(Cn2cncn2)c2ccc(F)cc2F)CC1 (stereo unspecified) (library stock concentration (final ~1000-fold dilution): 10 mM),IRF Lucia reporter activity,[3]; [4],1.25
same,IRF Lucia reporter activity,[3]; agonist: LPS (TLR4) 0.1 ug/mL,2.38
C=C1CCN(C(C)C(O)(Cn2cncn2)c2ccc(F)cc2F)CC1 (stereo unspecified),IRF Lucia reporter activity,[2]; [6],2.14
CC(C)(C)NC(=O)c1cncn1C1CCN(c2ccc(-c3nnc(C(F)(F)F)o3)cn2)CC1 (library stock concentration (final ~1000-fold dilution): 10 mM),IRF Lucia reporter activity,[1]; [4],1.33
same,IRF Lucia reporter activity,[1]; agonist: LPS (TLR4) 0.1 ug/mL,3.77
CC(C)CC(NC(=O)CNC(=O)c1cc(Cl)ccc1Cl)B(O)O (stereo unspecified),IRF Lucia reporter activity,[2]; [5],1.08
CC(C)CC(NC(=O)CNC(=O)c1cc(Cl)ccc1Cl)B(O)O (stereo unspecified) (library stock concentration (final ~1000-fold dilution): 10 mM),IRF Lucia reporter activity,[1]; [4],1
same,IRF Lucia reporter activity,[1]; agonist: LPS (TLR4) 0.1 ug/mL,1.16
COc1ccc2c(OC3CC4C(=O)NC5(C(=O)NS(=O)(=O)C6CC6)CC5/C=C\CCCCN(C)C(=O)C4C3)cc(-c3nc(C(C)C)cs3)nc2c1C (stereo unspecified) (library stock concentration (final ~1000-fold dilution): 10 mM),IRF Lucia reporter activity,[1]; [4],1.04
same,IRF Lucia reporter activity,[1]; agonist: LPS (TLR4) 0.1 ug/mL,1.18
COc1ccc2c(OC3CC4C(=O)NC5(C(=O)NS(=O)(=O)C6CC6)CC5/C=C\CCCCN(C)C(=O)C4C3)cc(-c3nc(C(C)C)cs3)nc2c1C (stereo unspecified),IRF Lucia reporter activity,[2]; [5],1.05
Cc1ccc(/C(=C\CN2CCCC2)c2ccccn2)cc1.Cl.O,IRF Lucia reporter activity,[2]; [5],1.09
Cc1ccc(/C(=C\CN2CCCC2)c2ccccn2)cc1.Cl.O (library stock concentration (final ~1000-fold dilution): 10 mM),IRF Lucia reporter activity,[1]; [4],0.877
same,IRF Lucia reporter activity,[1]; agonist: LPS (TLR4) 0.1 ug/mL,0.728
CC(C)(O)c1cc(Nc2cc(Oc3cn(C4CC4)nc3C3CCOCC3)ccn2)ccn1 (library stock concentration (final ~1000-fold dilution): 10 mM),IRF Lucia reporter activity,[1]; [4],1.14
same,IRF Lucia reporter activity,[1]; agonist: LPS (TLR4) 0.1 ug/mL,1.53
NC1CCCN(c2c(/C=C3\SC(=O)NC3=O)cccc2-c2ccccc2)C1 (stereo unspecified),IRF Lucia reporter activity,[2]; [5],1.1
NC1CCCN(c2c(/C=C3\SC(=O)NC3=O)cccc2-c2ccccc2)C1 (stereo unspecified) (library stock concentration (final ~1000-fold dilution): 10 mM),IRF Lucia reporter activity,[1]; [4],0.968
same,IRF Lucia reporter activity,[1]; agonist: LPS (TLR4) 0.1 ug/mL,1.16
CS(=O)(=O)CCNCc1ccc(-c2ccc3ncnc(Nc4ccc(OCc5cccc(F)c5)c(Cl)c4)c3c2)o1.Cc1ccc(S(=O)(=O)O)cc1.Cc1ccc(S(=O)(=O)O)cc1,IRF Lucia reporter activity,[2]; [5],1.28
CS(=O)(=O)CCNCc1ccc(-c2ccc3ncnc(Nc4ccc(OCc5cccc(F)c5)c(Cl)c4)c3c2)o1 (library stock concentration (final ~1000-fold dilution): 10 mM),IRF Lucia reporter activity,[1]; [4],0.277
same,IRF Lucia reporter activity,[1]; agonist: LPS (TLR4) 0.1 ug/mL,1.43
CS(=O)(=O)CCNCc1ccc(-c2ccc3ncnc(Nc4ccc(OCc5cccc(F)c5)c(Cl)c4)c3c2)o1.Cc1ccc(S(=O)(=O)O)cc1.Cc1ccc(S(=O)(=O)O)cc1.O,IRF Lucia reporter activity,[2]; [5],1.8
CS(=O)(=O)CCNCc1ccc(-c2ccc3ncnc(Nc4ccc(OCc5cccc(F)c5)c(Cl)c4)c3c2)o1.Cc1ccc(S(=O)(=O)O)cc1.Cc1ccc(S(=O)(=O)O)cc1 (library stock concentration (final ~1000-fold dilution): 10 mM),IRF Lucia reporter activity,[1]; [4],0.264
same,IRF Lucia reporter activity,[1]; agonist: LPS (TLR4) 0.1 ug/mL,3.36
CS(=O)(=O)CCNCc1ccc(-c2ccc3ncnc(Nc4ccc(OCc5cccc(F)c5)c(Cl)c4)c3c2)o1.Cc1ccc(S(=O)(=O)O)cc1.Cc1ccc(S(=O)(=O)O)cc1.O (library stock concentration (final ~1000-fold dilution): 10 mM),IRF Lucia reporter activity,[1]; [4],0.259
same,IRF Lucia reporter activity,[1]; agonist: LPS (TLR4) 0.1 ug/mL,2.46
CS(=O)(=O)CCNCc1ccc(-c2ccc3ncnc(Nc4ccc(OCc5cccc(F)c5)c(Cl)c4)c3c2)o1,IRF Lucia reporter activity,[2]; [5],1.6
COc1cc(F)c(C(C)C)cc1-c1ccc(C(F)(F)F)cc1CN1C(=O)OC(c2cc(C(F)(F)F)cc(C(F)(F)F)c2)C1C (stereo unspecified) (library stock concentration (final ~1000-fold dilution): 10 mM),IRF Lucia reporter activity,[1]; [4],1.12
same,IRF Lucia reporter activity,[1]; agonist: LPS (TLR4) 0.1 ug/mL,1.14
COc1cc(F)c(C(C)C)cc1-c1ccc(C(F)(F)F)cc1CN1C(=O)OC(c2cc(C(F)(F)F)cc(C(F)(F)F)c2)C1C (stereo unspecified),IRF Lucia reporter activity,[2]; [5],1.1
Cc1ccc(NC(=O)c2ccc(CN3CCN(C)CC3)cc2)cc1Nc1nccc(-c2cccnc2)n1,IRF Lucia reporter activity,[2]; [5],1.29
CC(C)(O)CNc1ncc(-c2ccnc(Nc3ccnc(Cl)c3)n2)c(CC2CC2)n1 (library stock concentration (final ~1000-fold dilution): 10 mM),IRF Lucia reporter activity,[1]; [4],0.0702
same,IRF Lucia reporter activity,[1]; agonist: LPS (TLR4) 0.1 ug/mL,3.2
CC(C)(O)CNc1nc(Nc2ccnc(C(F)(F)F)c2)nc(-c2cccc(C(F)(F)F)n2)n1 (library stock concentration (final ~1000-fold dilution): 10 mM),IRF Lucia reporter activity,[1]; [4],1
same,IRF Lucia reporter activity,[1]; agonist: LPS (TLR4) 0.1 ug/mL,1.29
Cc1nc(N)sc1-c1ccnc(Nc2ccc(N3CCOCC3)cc2)n1 (library stock concentration (final ~1000-fold dilution): 10 mM),IRF Lucia reporter activity,[1]; [4],0.0149
same,IRF Lucia reporter activity,[1]; agonist: LPS (TLR4) 0.1 ug/mL,0.023
CC(C)(O)CNc1ncc(-c2ccnc(Nc3ccncc3)n2)c(CC2CC2)n1 (library stock concentration (final ~1000-fold dilution): 10 mM),IRF Lucia reporter activity,[1]; [4],0.364
same,IRF Lucia reporter activity,[1]; agonist: LPS (TLR4) 0.1 ug/mL,10.3
Cc1nc(N)sc1-c1ccnc(Nc2ccc(N3CCOCC3)cc2)n1,IRF Lucia reporter activity,[2]; [5],0.0284
Nc1ncc(-c2ccnc(Nc3ccncc3)n2)c(CC2CC2)n1 (library stock concentration (final ~1000-fold dilution): 10 mM),IRF Lucia reporter activity,[3]; [4],0.336
same,IRF Lucia reporter activity,[3]; agonist: LPS (TLR4) 0.1 ug/mL,3.92
COc1cc(N2CCN(C)CC2)ccc1Nc1nccc(-c2cn(C)c3cnccc23)n1,IRF Lucia reporter activity,[2]; [5],0.246
Cc1ccc(NC(=O)c2ccc(CN3CCN(C)CC3)cc2)cc1Nc1nccc(-c2cccnc2)n1 (library stock concentration (final ~1000-fold dilution): 10 mM),IRF Lucia reporter activity,[1]; [4],0.549
same,IRF Lucia reporter activity,[1]; agonist: LPS (TLR4) 0.1 ug/mL,0.944
COc1cc(N2CCN(C)CC2)ccc1Nc1nccc(-c2cn(C)c3cnccc23)n1 (library stock concentration (final ~1000-fold dilution): 10 mM),IRF Lucia reporter activity,[1]; [4],0.0231
same,IRF Lucia reporter activity,[1]; agonist: LPS (TLR4) 0.1 ug/mL,0.154
Cc1c(NC(=O)OCC2COCCN2)cn2ncnc(Nc3ccc4c(cnn4Cc4cccc(F)c4)c3)c12 (stereo unspecified) (library stock concentration (final ~1000-fold dilution): 10 mM),IRF Lucia reporter activity,[1]; [4],0.267
same,IRF Lucia reporter activity,[1]; agonist: LPS (TLR4) 0.1 ug/mL,1.28
Cc1c(NC(=O)OCC2COCCN2)cn2ncnc(Nc3ccc4c(cnn4Cc4cccc(F)c4)c3)c12 (stereo unspecified),IRF Lucia reporter activity,[2]; [5],1.3

# Source: the supplement of paper PMC10037445
